According to PubChem BioAssay AID1851 (National Center for Advancing Translational Sciences (NCATS), 2009):
The whole screen tested about 16,000 compounds, of which about 5,700 (36%) were called active. About 24% were inconclusive and are not listed. The call rests on the fitted dose curve; in most records, active means well fitted curve in the direction sought with a large enough effect; inconclusive means small, poorly fitted or top-dose-only effect, or effect the other way; inactive means no such curve, though single readings can be large or run the other way. The list shows a part of the results.
On the % scale 0 is the no-effect control and ±100 the full control effect.

These compounds were tested against Cytochrome P450 1A2 (Homo sapiens) (UniProt P05177) (assay: Cytochrome panel assay with activity outcomes). Details: recombinant CYP, pro-luciferin dealkylation, luminescence, p450-cyp1a2; series mostly up to 57.1 µM.
Chain of Cytochrome P450 1A2 (Homo sapiens) (P05177 whole entry, looked up): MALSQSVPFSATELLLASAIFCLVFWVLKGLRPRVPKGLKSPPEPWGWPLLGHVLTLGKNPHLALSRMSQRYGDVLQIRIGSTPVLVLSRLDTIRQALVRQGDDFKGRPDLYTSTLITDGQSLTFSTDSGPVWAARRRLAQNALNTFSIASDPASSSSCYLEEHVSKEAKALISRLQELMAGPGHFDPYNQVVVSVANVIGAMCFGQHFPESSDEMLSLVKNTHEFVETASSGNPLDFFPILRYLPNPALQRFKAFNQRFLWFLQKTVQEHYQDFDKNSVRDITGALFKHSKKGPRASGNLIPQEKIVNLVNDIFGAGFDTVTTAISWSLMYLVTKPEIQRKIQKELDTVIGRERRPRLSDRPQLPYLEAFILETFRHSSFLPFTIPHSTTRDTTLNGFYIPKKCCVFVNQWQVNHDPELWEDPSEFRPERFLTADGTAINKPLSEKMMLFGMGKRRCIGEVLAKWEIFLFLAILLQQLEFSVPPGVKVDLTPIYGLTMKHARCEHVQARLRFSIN
In the case of `CC(=O)NCCNc1nc(-c2ccccc2C(F)(F)F)nc2ccccc12`, the AC50 is reported as 15.8 µM (active).
`Cc1nc2ncnn2c(C)c1CCC(=O)NCc1ccccc1` was tested, and the AC50 was “inactive”.
In the case of `Cc1noc(C)c1-c1ccc2ncnc(N3CCOCC3)c2c1`, the AC50 is reported as 12.6 µM (active).
`O=C(O)c1ccc(OCc2ccccc2)c(Cl)c1` was tested, and the activity, negative = inhibition was -3.18% [at 2.29 µM] (inactive).
With `COc1ccc([N+](=O)[O-])cc1NC(=O)CC(C)c1ccccc1` (stereo unspecified) the AC50 was 5.01 µM (active).
In the case of `C[C@@](O)(CNS(=O)(=O)c1ccccc1)c1ccccc1`, the activity, negative = inhibition is reported as -17.4% [at 11.4 µM] (inactive).
`CCC/C=C(\CCC)C(NS(=O)(=O)CC12CCC(CC1=O)C2(C)C)c1ccc(C(=O)OC)cc1` (stereo unspecified) was tested, and the AC50 was “inactive”.
In the case of `COCCNc1ncnc2ccc(-c3ccoc3)cc12`, the AC50 is reported as 15.8 µM (active).
For `COc1ccc(-c2nc3ccccc3c(=O)n2N)cc1`, the AC50 was 25.1 µM (active).
For `CN(C)CCCNC(=O)c1cc2c3ccccc3n(C)c2s1`, the AC50 was 14.1 µM (active).
`O=C(NCCc1ccccc1)c1noc2c1CCc1ccccc1-2` was tested, and the AC50 was 1.26 µM (active).
In the case of `FC(F)(F)c1ccccc1-c1ccc2ncnc(NC3CC3)c2c1`, the AC50 is reported as 0.316 µM (active).
`Cc1ccc2nc(NC(=O)COC(=O)CSc3nc(C)cc(C)n3)sc2c1` was tested, and the AC50 was 0.891 µM (active).
For `CN(Cc1cc(C(C)(C)C)cc(Br)c1O)Cc1cc(C(C)(C)C)cc(Br)c1O`, the AC50 was 3.16 µM (active).
`O=C1NCCN1Cc1ccccc1F` was tested, and the AC50 was 3.55 µM (active).
For `Cc1nnc(NC(=O)CCC(=O)NCc2cccs2)s1`, the AC50 was “inactive”.
With `Cc1cc(C)c(-c2cc([C@H](C)O/N=C3/[C@H]4OC4[C@@H](O)[C@H]4[C@H]3CCn3c(=O)n(-c5ccccc5)c(=O)n34)on2)c(C)c1` (stereo partly specified) the activity, negative = inhibition was -8.09% [at 11.4 µM] (inactive).
`O=C(O)[C@@H]1[C@@H](C(=O)Nc2ncccn2)[C@@H]2C=C[C@@H]1O2` was tested, and the activity, negative = inhibition was -13.2% [at 2.29 µM] (inactive).
For `CCCc1ncc(C[n+]2ccccc2C)c(N)n1`, the activity, negative = inhibition was -1.54% [at 25.6 µM] (inactive).
In the case of `CCCCOc1ccc(CNn2c(C)nc3ccccc3c2=O)cc1`, the AC50 is reported as 15.8 µM (active).
With `CCCCCN(CCCCC)C(=O)[C@H](CCC(=O)O)NC(=O)c1ccc(Cl)c(Cl)c1` the AC50 was “inactive”.
With `Cc1noc(C)c1C(=O)N1CCC2(CC1)CCN(c1ccncc1)CC2` the AC50 was “inactive”.
`CCOC(=O)C(C(=O)NCc1ccc(C)cc1)c1ncc(C(F)(F)F)cc1Cl` (stereo unspecified) was tested, and the AC50 was 10 µM (active).
In the case of `CCOC(=O)C(NC(C)=O)C(=O)O` (stereo unspecified), the AC50 is reported as “inactive”.
`CC[C@H]1C(=O)OC[C@H]1Cc1cncn1C` was tested, and the AC50 was “inactive”.
In the case of `N#Cc1ccc(CN2CCC3(CC2)CCN(C(=O)c2csnn2)CC3)cc1`, the AC50 is reported as “inactive”.
For `C[C@H](N[C@@H](C)COc1ccccc1)[C@H](O)c1ccc(O)cc1`, the AC50 was 5.01 µM (active).
For `COc1ccc(Sc2ccc(NC(=O)c3ccccc3Cl)cc2C#N)cc1`, the AC50 was “inactive”.
For `CN(C)CCNc1nc2c(c(=O)n(C)c(=O)n2C)n1C`, the activity, negative = inhibition was -7.73% [at 11.4 µM] (inactive).
In the case of `Fc1ccc(SCCc2ccncc2)cc1`, the AC50 is reported as 0.562 µM (active).
With `CC(C)(C)NC[C@H](O)COc1cccc2c1CCCC2=O` the AC50 was “inactive”.
With `CO[C@H]1C[C@@H](O[C@@H]2[C@H](C)[C@H](O[C@@H]3O[C@@H](C)C[C@@H](N(C)C)[C@@H]3O)[C@H](C)C[C@]3(CO3)C(=O)[C@H](C)[C@H](O)[C@H](C)[C@H](C)OC(=O)[C@@H]2C)O[C@@H](C)[C@H]1O` the activity, negative = inhibition was 1.17% [at 25.6 µM] (inactive).
`C=CC[C@@H]1C=C[C@H](Oc2ccc(C)cc2)[C@H](COC(=O)NCc2cccc3ccccc23)O1` was tested, and the activity, negative = inhibition was -8.02% [at 11.4 µM] (inactive).
For `O=C(Cc1cccc2ccccc12)N/N=C/c1ccc(Sc2nc3ccccc3s2)o1`, the AC50 was “inactive”.
With `O=C(Nc1ccccc1)C(Cc1ccccc1)NC(=O)C12CC3CC(CC(C3)C1)C2` (stereo unspecified) the AC50 was “inactive”.
`CC[N+](CC)(CC(=O)Nc1c(C)cccc1C)Cc1ccccc1` was tested, and the AC50 was “inactive”.
For `CC(=O)OCC1=C(C(=O)O)N2C(=O)[C@@H](NC(=O)Cc3cccs3)[C@@H]2SC1`, the AC50 was “inactive”.
`O=C(c1cccc(F)c1)N1CCC2(CCN(Cc3ccccc3)CC2)CC1` was tested, and the AC50 was “inactive”.
`Cc1ccc(O)c(-c2cc(C(F)(F)C(F)F)nc(-c3ccccc3)n2)c1` was tested, and the AC50 was 2.82 µM (active).
In the case of `O=C(CCc1ccc(O)cc1)c1c(O)cc(O)cc1O`, the AC50 is reported as 6.31 µM (active).
`Cc1cc(C)cc(Oc2nn[nH]n2)c1` was tested, and the AC50 was “inactive”.
With `CSc1ccc(CNc2ccccc2)cc1` the AC50 was 25.1 µM (active).
With `c1ccc2c(c1)c1ccccc1n2Cn1c2ccccc2c2ccccc21` the AC50 was 0.251 µM (active).
`CCc1cc2c(nc1CC)CCN(CC/C(C)=N/O[C@@H](C)c1cc(-c3c(C)cc(C)cc3C)no1)C2` was tested, and the activity, negative = inhibition was -8.6% [at 11.4 µM] (inactive).
With `CS(=O)(=O)Nc1cccc(-c2cc(NCc3cccs3)ncn2)c1` the AC50 was 6.31 µM (active).
`COc1ccc(-c2cc(C(F)(F)F)n3nc(C(=O)N4CCCCC4)cc3n2)cc1` was tested, and the AC50 was 15.8 µM (active).
For `Cc1nnc(NC(=O)c2oc3c(ccc4ccccc43)c2C)s1`, the AC50 was 0.2 µM (active).
For `N[C@H](C(=O)O)c1ccc(C(=O)O)cc1`, the AC50 was “inactive”.
In the case of `COc1ccc(C2=CSC(/N=C/c3ccc(F)cc3)=NN2)cc1`, the AC50 is reported as 2.82 µM (active).
`Cc1ccc(O)c(C(=O)c2cc(C#N)c(=O)n(-c3c(C)n(C)n(-c4ccccc4)c3=O)c2)c1` was tested, and the AC50 was “inactive”.
In the case of `CCN(C(=S)Nc1ccccc1F)C1CCCCC1`, the AC50 is reported as 15.8 µM (active).
In the case of `O=C(O)[C@@H](O)Cc1ccccn1`, the activity, negative = inhibition is reported as -9.06% [at 11.4 µM] (inactive).
In the case of `CCC/C=C(\CCC)C(NC(=O)Oc1ccc(F)cc1)c1ccc(C(=O)OC)cc1` (stereo unspecified), the AC50 is reported as “inactive”.
`O=C(c1cccc(F)c1)N1CCC2(CCCN(Cc3ccccc3)C2)CC1` was tested, and the AC50 was “inactive”.
With `O=C(OCc1nc2ccccc2s1)c1ccc(Br)s1` the AC50 was 3.16 µM (active).
In the case of `O=c1c(-c2cc(F)cc(F)c2)nc2cncnc2n1C1CC1`, the AC50 is reported as 1.26 µM (active).
For `COc1cccc(CNC(=O)C2CCN(S(=O)(=O)N3CCCCC3)CC2)c1`, the AC50 was “inactive”.
`c1csc(CNc2ccnc(-c3ccoc3)n2)c1` was tested, and the AC50 was 1 µM (active).
For `Brc1[nH]nc2ccccc12`, the AC50 was 1.58 µM (active).
In the case of `C/C(=N\NC(N)=S)c1ccc[nH]1`, the AC50 is reported as 3.16 µM (active).
In the case of `CCOc1ccc(NC(=O)CN2CCN(S(=O)(=O)c3ccc(Cl)cc3)CC2)cc1`, the AC50 is reported as 25.1 µM (active).
